Hit rate of the full screen: of about 69,000 compounds, about 8,600 (12%) showed an effect of 50% or more. The sample as a whole holds a higher share of strong results than the screen did.
Test system: Plasmodium berghei
Experiment: Screen against P. berghei liver stage (PbLuc), transformed with Luciferase, at 10uM
Assay type: functional, HepG2
Settings: tested at 10 uM

| SMILES | INHIBITION [%] |
| --- | --- |
| Cc1cccc(-c2noc(CN3CCCC3Cn3cncn3)n2)c1 (centres undefined) | 19.4 |
| Cc1nc(CN2CCC3(CCN(c4cnn(C)c4)C3=O)C2)cs1 (centres undefined) | -17.2 |
| CN(C)C(=O)CN1CC[C@H]2CN(S(C)(=O)=O)C[C@@H]2C1=O | -41.8 |
| Cc1cnn(CC2CCN(CC(O)CN3CCC(C)CC3)CC2)c1 (centres undefined) | 30.4 |
| c1ccc(CN2CCCC3(CCN(CC4CCCO4)CC3)C2)nc1 (centres undefined) | 62 |
| Cc1cc(CNc2ccccc2Cl)no1 | -38.9 |
| CN1CCCC(c2cccc(-c3cccc(Cl)c3)n2)C1 (centres undefined) | 64.7 |
| C=C(C)CN1CCC(NC(=O)NCCc2ccccc2OC)CC1 | 94.1 |
| COc1ccc(C(=O)O)cc1-c1cccc2c1CCNC2 | 21.2 |
| CCS(=O)(=O)c1ccc(N2CCC(N)CC2)cc1 | 12.2 |
| CCOCC1CC2(CCN(C(=O)c3cscn3)CC2)CO1 (centres undefined) | 9.63 |
| CC(=O)c1cc(CN2C[C@@H](N(C)C)[C@H](C(C)C)C2)cs1 | 13.7 |
| CS(=O)(=O)N1CCC(Nc2ccnc3ccc(Cl)cc23)CC1 | -20.6 |
| O=c1c(=CS(=O)(=O)Nc2ccc(Br)cc2)[nH]c(=O)n2cccc12 | 67.3 |
| CO[C@@H]1CCN(Cc2cccs2)[C@H]1Cc1ccncc1 | 62.5 |
| Cc1nnc(NC(=O)CN2CCOC(Cn3cccn3)C2)s1 (centres undefined) | 17.4 |
| Cc1ccc(CN2CCC3(CC(C(=O)NCC4CC4)=NO3)C2)s1 (centres undefined) | -117 |
| CCCC(=O)N(C)C(c1cccc(F)c1)c1ccccn1 (centres undefined) | 13.6 |
| CCN(Cc1ccncc1)CC1(O)CCN(C(=O)c2cccc(C)c2)C1 (centres undefined) | -9.32 |
| Cc1noc(C)c1-c1cc(CCC2CN(CCC(N)=O)CCO2)ncn1 (centres undefined) | -2.2555 |
| CCCC(=O)N1CCCC(Cn2cc(-c3ccc(F)cc3)nn2)C1 (centres undefined) | 1.24 |
| COc1ccc(CCC2CCCN(C(=O)c3cnc(N)nc3C)C2)cc1 (centres undefined) | 34.9 |
| Cc1noc(C)c1CCC(=O)N1CCCN(CC(N)=O)CC1 | 37.95 |

| SMILES | INHIBITION [%] |
| --- | --- |
| O=C(Cc1ccc2c(c1)CCO2)N1CCN(c2nccs2)CC1 | 9.14 |
| CCCn1nnc(NCc2cc(Br)cc(Br)c2OC)n1 | -24 |
| COc1ccc(OCC(O)CN2CCN(c3nccs3)CC2)cc1 (centres undefined) | 8.9 |
| CCCn1nc2c(cc1=O)CN(Cc1ccccn1)CC2 | 58.3 |
| CCN1CCC(NC(=O)CN2CCCC2Cn2cccn2)CC1 (centres undefined) | 19 |
| Cc1nc(-c2ccc(Cl)s2)sc1C(=O)NCCCC(N)=O | -102.2 |
| CC(C)Cc1noc(CN(C)c2cc(N(C)C)ncn2)n1 | -8.75 |
| CC(C)C(C)NC(=O)c1ncn2c1CN(C)S(=O)(=O)c1ccccc1-2 (centres undefined) | 8.03 |
| CCN1CC2(CCN(CCOc3ccc(F)cc3)CC2)CC1=O | 0.868 |
| Cc1ccc(C(=O)NC2CCN(C(=O)Nc3ccccn3)CC2)o1 | -1.58 |
| COCCN1CCC2(CC1)CC(NCc1ccc(C)s1)c1ccccc12 (centres undefined) | 45.7 |
| CCCc1cncnc1N1CCC(NCc2ccncc2)CC1 | 49.1 |
| CC(C)CN1CC(O)CN(S(=O)(=O)c2ccccc2)CC1=O (centres undefined) | 10.1 |
| CC(C)C(CCO)NC(=O)Nc1ccc(-c2csnn2)cc1 (centres undefined) | -6.39 |
| O=C(NS(=O)(=O)c1ccc(C2CCCCC2)cc1)C1COCCO1 (centres undefined) | 46.4 |
| CC(C)c1nc(NS(=O)(=O)c2ccccc2Cl)no1 | 2.61 |
| CCOc1ncccc1C(=O)N1CCCC1c1c(C)nn(C)c1OC (centres undefined) | 32.4 |
| CC1CC(=O)c2cc(C(=O)N3CCOCC3)c(=O)[nH]c2C1 (centres undefined) | 13.9 |
| CCOc1ccccc1-n1c(CNC)n[nH]c1=O | -63.8 |
| CN(C)c1ccc(C(=O)N2CCC(c3cc4cnccc4[nH]3)CC2)cc1 | 51.75 |
| c1cc(C2CCN(c3ncnc4c3CCNCC4)CC2)ccn1 | 33.9 |
| CN(Cc1ccccc1-n1cccn1)C[C@@H]1CCCN2CCCC[C@H]12 | 40.7 |
| Cc1nc(C)c(CNCC2(COc3cccnc3)C[C@@H](O)[C@@H](O)C2)s1 (some centres undefined) | 33.6 |

| SMILES | INHIBITION [%] |
| --- | --- |
| O=C(c1cc(Cn2ccc3ccccc32)[nH]n1)N1CCOCC1 | 16.2 |
| CCn1nc(C)c(CNC(=O)c2nnc3ccc(OC)cc3n2)c1C | 41.6 |
| Cc1cc(=O)n2ncnc2n1CC(O)c1ccc(F)cc1F (centres undefined) | 57.6 |
| Cc1c(C2CCCN(C(=O)c3ccncc3)C2)n2c(nc1=O)CCC2 (centres undefined) | 20.8 |
| COc1ccc(C(C)NCc2cscn2)cc1Cn1cccn1 (centres undefined) | 41.4 |
| O=C1NCCN(C(=O)c2cn3ccsc3n2)C1Cc1ccccc1 (centres undefined) | 54.5 |
| N#Cc1ccc(C(=O)N2CCc3c(COCC4CC4)cncc3C2)cc1 | 43 |
| N[C@H]1CN(C(=O)CCCc2ccc(F)cc2)C[C@@H]1C1CC1 | 25.1 |
| CCNC(=O)N1CCC(Nc2nccc(NCC)n2)CC1 | 20.4 |
| Cc1oncc1C(=O)N1CC[C@@H]2[C@@H]1CC(=O)N2Cc1cccnc1 | 8.66 |
| Cc1nc(N(C)C2CCCCC2)ncc1C(C)NC(=O)c1cccnc1 (centres undefined) | 77.5 |
| CCc1nnc(Nc2cccc(C3CCN(C(=O)CN(C)C)CC3)n2)s1 | 22 |
| O=C(Nc1cnn(Cc2ccccc2)c1)N1CCN(CCO)CC1 | -26.8 |
| Cc1nccn1-c1ncccc1NC(=O)CCOCC(C)C | 4.66 |
| CCCn1ncc(CN(Cc2cccnc2)Cc2ccsc2)c1C | 22.9 |
| CCN(C)C(=O)c1cccc(S(=O)(=O)NCCc2nc(C)cc(=O)[nH]2)c1 | 45.2 |
| CCCc1nc(NCc2c(C)nn(CCC)c2C)c2cnn(C)c2n1 | 66.6 |
| CC(C)(C)n1nnnc1CN(CCc1ccccc1)Cc1ccccc1 | 65.7 |
| CS(=O)(=O)N1Cc2ccnn2CC(C(=O)NCc2cccnc2)C1 (centres undefined) | 77.4 |
| CN1C(=O)CCC12CCC(NCc1ccsc1)CC2 (centres undefined) | 8.74 |
| CCc1nc(CN2CCCN(C(=O)C(CC)OC)CC2)cs1 (centres undefined) | -4.94 |
| CC(C)OCc1nn(CC2CC2)c2c1CN(Cc1ccco1)CC2 | -107 |
| Cc1[nH]ncc1C(=O)NCC1CCC2(CC1)OCCO2 | 32 |

| SMILES | INHIBITION [%] |
| --- | --- |
| CN(C(=O)CNc1ccc(C#N)cc1)C1CCCCC1 | -87.7 |
| Cn1ccnc1-c1cn(CCCc2csc(N)n2)nn1 | 17.5 |
| OC(CN(Cc1ccccc1)Cc1cccnc1)c1cccs1 (centres undefined) | 57.2 |
| Cc1nnc(C(C)NCC2(c3ccc(Cl)cc3)CCCC2)o1 (centres undefined) | 18.2 |
| CN1CCC/C1=N\S(=O)(=O)c1ccc(NC(=O)c2ccco2)cc1 | -67.3 |
| O=C(O)C1c2nc[nH]c2CCN1Cc1ccccc1-c1ccccc1 (centres undefined) | 12.7 |
| Cc1ccc(C(=O)N2C[C@H](OCc3cccnc3)[C@H]3COC[C@H]32)cn1 | 25.3 |
| Cc1cc2n(n1)[C@@H](C(F)(F)F)C[C@@H](C1CCCN(C(=O)C(C)C)C1)N2 (some centres undefined) | 1.5 |
| CC(O)CNC(=O)NCc1cccnc1OC1CCCC1 (centres undefined) | 22.7 |
| O=C1CCCC2=C1C(c1ccco1)C1C(=O)NN=C1N2 (centres undefined) | 36.3 |
| COc1ccccc1OCC(=O)NS(=O)(=O)c1ccc(C)s1 | 25.1 |
| CCCC(=O)N1CCC2(CC1)CN(Cc1cccc(C)n1)C(=O)CO2 | 25.3 |
| CC(C)c1nc(C2CCCN(C(=O)CCCn3ccnc3)C2)no1 (centres undefined) | -19.4 |
| O=C(CCn1cccn1)NCC(c1cccs1)N1CCCC1 (centres undefined) | 66.9 |
| Cc1nc[nH]c1-c1nccn1CCN1CCCOC1=O | 39.6 |
| CC(C)NC(=O)C1CCc2nnc(C(C)(C)C)n21 (centres undefined) | -15.5 |
| COC1COC2(CCN(Cc3cccc(C#N)c3)CC2)C1 (centres undefined) | -23.8 |
| O=c1n(CCNCc2ccc3ccccc3c2)nc2ccccn12 | -23.4 |
| O=C(Nc1nccs1)c1csc(NC2CCCC2)n1 | 80.9 |
| O=C(NCC1CC1)[C@H]1CC[C@@H]2[C@@H](CCN2Cc2ccoc2)O1 | 26.8 |
| CN(C)C(=O)N1C[C@H]2CC[C@@H](C1)N(C(=O)c1cccc(N(C)C)c1)C2 | 26.7 |
| Cc1ccc2cc(C(=O)NCCN3CCS(=O)(=O)CC3)c(C)nc2c1 | 74.7 |
| Cc1ccc2c(c1)OCCCC2NCc1nnc2n1CCCCC2 (centres undefined) | -14.2 |

| SMILES | INHIBITION [%] |
| --- | --- |
| O=C(Cc1cccs1)NCC1(O)CCSC1 (centres undefined) | 54.8 |
| CCO[C@H]1CO[C@@]2(CCCN(S(=O)(=O)c3ccccc3)C2)C1 | 23.9 |
| CN(C)C(=O)N1CC[C@]2(O)CCN(C(=O)c3ccc(C#N)nc3)C[C@@H]2C1 | 42.4 |
| CCc1nc(C)sc1CN1CC[C@@](O)(C2CC2)[C@H](C)C1 | 29.7 |
| Cc1cnc(CN2CCOC(Cn3nc(C)cc3C)C2)cn1 (centres undefined) | 32.9 |
| c1cc(CNCC2OCCc3cn(CC4CCOCC4)nc32)ccn1 (centres undefined) | 19.9 |
| CC(C)Oc1ncccc1CNC(=O)N1CCC1 | 54.4 |
| CN(Cc1cccnc1)C1CC2(CCN(Cc3ccccn3)CC2)C1 | 50.9 |
| CN(C)CC1COCCN1C(=O)C1(c2cccs2)CCCC1 (centres undefined) | 36.2 |
| CN(C)C(=O)c1ccc(C2CCCN2C(=O)CCC2=NNC(=O)CC2)s1 (centres undefined) | 56.7 |
| CCn1cc(CN2C[C@@H]3CC[C@H]2CN(C(=O)c2cnccn2)C3)cn1 | 21.5 |
| CCCn1cc(Cl)c(C(=O)N2C[C@@H](O)[C@H](Oc3ccccc3)C2)n1 | -10.55 |
| CCC1CN(CC(=O)N2CCN(C(C)=O)CC2)CCN1CCOC (centres undefined) | 4.52 |
| Cn1cc(CN2CC[C@H]3O[C@H](C(=O)NC4CC4)CC[C@H]32)c2ccccc21 | 66.8 |
| Cc1nnc(NCCC(=O)N(C)Cc2ccccc2)c(C#N)c1C | -5.65 |
| O=C(Nc1ccc(-n2ccc(C(=O)O)n2)cc1)c1ccccc1 | 39.5 |
| CN(C)c1cc(CNC(=O)Nc2cccnc2N2CCCC2)ccn1 | -60.4 |
| COc1ccc(CNC(=O)C2=NN(c3ccc(C)cc3)C(=O)CN2)cc1 | 79.5 |
| NC(=O)CN1CCC(c2noc3cc(F)ccc23)CC1 | 18.7 |
| CC(O)CNc1ccc(C#N)cc1C(F)(F)F (centres undefined) | 50.8 |
| CC(C)Nc1ncnc2c1CCNCC2 | 43.8 |
| CC(C)CNC(=O)CNc1c(NCc2ccccn2)c(=O)c1=O | -8.8 |
